# Measurements taken from PubChem BioAssay (NCI).
# Compounds without any hit were thinned out: in the full panel of roughly 83,000, 20% have a hit.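 Assay: single dose, 48 h. Readout: percent growth (0 = no net growth; negative = cell death). Active: <10.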 The source made the active and inactive calls.
# Tested on: HL-60(TB) leukemia
# Assay: NCI-60 one-dose screen, 48 h (100 = growth as untreated, 0 = no growth, -100 = all killed)
# Conditions: 10 µM unless noted
row,SMILES,growth
1,S=C(NCCNC(=S)[S][Sn]([c]1ccccc1)([c]1ccccc1)[c]1ccccc1)[S][Sn]([c]1ccccc1)([c]1ccccc1)[c]1ccccc1,-31% (active)
2,COCCn1cc(-c2nc(-c3cc4cccnc4n3C)cs2)c2cc(OC)ccc21,82.6% (inactive)
3,CS(=O)(=O)Cc1cnc(C2OCCO2)s1,88.5% (inactive)
4,COc1ccc(-c2cc(/C=C/C(=O)c3ccc(N)cc3)[nH]n2)cc1OC,20.1% (inactive)
5,COc1cc(/C=C/c2cc(O)c(C(C)=O)c(O)c2)cc2c1O[C@]1(C)CC[C@@H](O)C(C)(C)[C@H]1C2,28.1% (inactive)
6,Cc1c(C(C)(C)O)cn2ncnc(Oc3ccc(NC(=O)Nc4ccc(Cl)c(C(F)(F)F)c4)cc3)c12,26.6% (inactive)
7,Nc1ccc(Br)cc1C(F)(F)F,90.2% (inactive)
8,CC[N+](CC)=c1sc2c(s1)C(c1ccc(Cl)cc1)Oc1ccc(Cl)cc1-2 (centres undefined),-34.3% (active)
9,CC(CCC(=O)O)(NC(=O)c1ccc([N+](=O)[O-])cc1)C(=O)O (centres undefined),94.9% (inactive)
10,CC(c1ccccc1)N(C)C (centres undefined),88.5% (inactive)
11,COc1ccc2c(c1)c(-c1nn3cc(-c4cccs4)nc3s1)cn2C,82.7% (inactive)
12,C[C@H]1[C@H](C)CC[C@]2(C(=O)N3CCN(C)CC3)CC[C@]3(C)C(=CC[C@@H]4[C@@]5(C)C/C(=C/c6ccco6)C(=O)C(C)(C)[C@@H]5CC[C@]43C)[C@H]12,-39.1% [100 µM] (active)
13,CCOc1nc(-c2ccccc2)cc2c(O)c(C(=O)NC(C)C)[nH]c(=O)c12,168% (inactive)
14,COc1cc2c(/C=C3\C(=O)Nc4ccc(Br)cc43)c(Cl)n(C)c2cc1C,-13.1% (active)
15,CC(C)CNCC(=O)Nc1ccc(Cc2ccc(NC(=O)CNCC(C)C)cc2)cc1,38% (inactive)
16,COc1ccc(-c2nn(-c3cccc(Cl)c3)cc2-c2c(C#N)c(=O)n3[nH]c(-c4ccc(C)cc4)nc3c2C#N)cc1,61.7% (inactive)
17,COc1ccc2sc3c(NCCCN)nc4ccccc4c3c(=O)c2c1,2.17% (active)
18,O=c1[nH]c(Cl)nc2c1cnn2-c1ccccc1,-2.45% (active)
19,CNCCNc1nc2ccccc2c2c(=O)c3cc(F)ccc3sc12,-33.1% (active)
20,O=c1[nH][n+](-c2ccc(Br)cc2)no1,20.2% (inactive)
21,O=C(CNc1ccc(Cl)cc1)Nc1ccc(-c2nc3ccccc3s2)cc1,71% (inactive)
22,O=C(NNC(=S)Nc1ccccc1)c1cc2ccc1CCc1ccc(cc1)CC2,77.1% (inactive)
23,COc1ccccc1N=Nc1c(O)ccc2cc(S(=O)(=O)O)ccc12,106% (inactive)
24,Clc1ccccc1N=Cc1ccc2c(c1)OCO2,94.6% (inactive)
25,Cc1cc(C)cc(Nc2nccc(-c3c(-c4ccc(F)cc4)ncn3C3CCNCC3)n2)c1,-58.9% (active)
26,COc1cc(/C=N/NC(=O)c2ccc(C(F)(F)F)nc2Nc2ccc(Cl)cc2C)ccc1O,4.41% (active)
27,COc1cc(-c2cc(-c3ccc(Nc4ncnc5cc(Cl)ccc45)cc3)nc(N3CCN(C)CC3)n2)cc(OC)c1OC,76.4% (inactive)

row,SMILES,growth
1,C[C@@H](NC(=O)c1ncnc(N)c1Cl)c1ncc(C(=O)Nc2cc(C(F)(F)F)c(Cl)cn2)s1,35.4% (inactive)
2,O=C1c2cccnc2C(=O)c2nc3cc(N4CCN(C5CC5)CC4)ccc3nc21,-43.1% (active)
3,COc1ccc(C(O)c2cc3c(N)c(C(=O)Nc4cccc(Cl)c4C)sc3nc2C)cc1 (centres undefined),-51% (active)
4,O=C(/C=C/c1ccc(F)cc1)N1CCN(C(=O)/C=C/c2ccc(C(F)(F)F)cc2)CC1,97% (inactive)
5,COC(=O)[C@@H](C)CNS(=O)(=O)N(c1cc(C(F)(F)F)cc(C(F)(F)F)c1)C1CCN(Cc2ccc(F)cc2)CC1,31.3% (inactive)
6,Nc1n[nH]c2ccc([C@@H]3Nc4ccc5[nH]ncc5c4[C@H]4[C@H]5CCC(C5)[C@H]43)cc12,-41.5% (active)
7,CC1=CNNc2c3ncnc-3ncn21,99.8% (inactive)
8,O=C1c2cccc3c(-c4ccc(-c5nc6c7ccccc7c7ccccc7c6[nH]5)cc4)ccc(c23)C(=O)N1CCN1CCNCC1,82.5% (inactive)
9,Cc1[nH]nc2c1C(c1cnn(C)c1)C(C#N)=C(N)O2 (centres undefined),99.5% (inactive)
10,COc1ccc2c(c1)O/C(=C/c1ccc(OCC(=O)Nc3ccc(S(N)(=O)=O)cc3)cc1)C2=O,89.5% (inactive)
11,O=C(N/N=C/C=C\c1ccccc1)C(=O)N/N=C/C=C/c1ccccc1,110% (inactive)
12,COC(=O)c1oc2c(C(=O)/C=C/c3ccc(OC)cc3)c(OCCN3CCOCC3)ccc2c1C,-24.1% (active)
13,Cc1ccc(Nc2nc(N)nc(CSCC(=O)NN)n2)cc1,20.5% (inactive)
14,CC12CC3CC1C(C(=O)O2)C3C(=O)O (centres undefined),95.6% (inactive)
15,N#Cc1ccc(N2Cc3cc(Cl)ccc3OC3=C2C(=O)N(Cc2ccc(F)cc2)C3=O)cc1,-57.9% (active)
16,O=[N+]([O-])c1cccc(-c2ncc(-c3ccc(Cl)cc3Cl)[nH]2)c1,70.1% (inactive)
17,CCCCCCCCc1cc(Cl)c(O)c(Cl)c1,101% (inactive)
18,Nc1nc2c(ncn2C2OC3COP(=O)(O)OC4C(COP(=O)(O)OC2C3O)OC(n2cnc3c(N)ncnc32)C4O)c(=O)[nH]1 (centres undefined),103% (inactive)
19,COc1ccc2nc3cc(Cl)ccc3c(N3CCN(c4nccc(Nc5ccc(Cl)cc5)n4)CC3)c2c1,48% (inactive)
20,N#Cc1c(-c2ccc(Cl)cc2)csc1NC(=O)Nc1cccc(C(F)(F)F)c1,-13% (active)
21,Cc1ccc(S(=O)(=O)N2CCCN(c3nc(-c4ccccc4)nc4nc(-c5ccccc5)oc34)CC2)cc1,110% (inactive)
22,NCCC(=O)c1ccc(Cl)cc1,95.6% (inactive)
23,CC(C)(CC(=O)O)CC(=O)O,103% (inactive)
24,CN1CCN(C(=O)[C@]23CCC(C)(C)C[C@H]2C2=CC[C@@H]4[C@@]5(C)C/C(=C/c6cccnc6)C(=O)C(C)(C)[C@@H]5CC[C@@]4(C)[C@]2(C)CC3)CC1,-32.4% (active)
25,Fc1cccc(CNc2c3ccccc3nc3ccccc23)c1,47% (inactive)
26,O=C1OCC2=C1C(c1ccc3c(c1)OCO3)CC(=O)N2c1cccc(Cl)c1 (centres undefined),95.6% (inactive)
27,O=C(O)c1cn(C2CC2)c2cc(N3CCN(Cc4ccc5ccccc5c4O)CC3)c(F)cc2c1=O,69.7% (inactive)

row,SMILES,growth
1,CCCCn1sc(=O)n(Cc2ccc(CNC(=O)OCc3ccc4c(Cl)cc(Cl)c(O)c4n3)cc2)c1=O,67.9% (inactive)
2,CS/C(=C\c1ccc(C(=O)c2ccc(C)cc2)n1C)S(C)=O (centres undefined),53.6% [100 µM] (inactive)
3,C[C@@H]1O[C@@H](O[C@@H]2C[C@H](c3ccc4c(c3O)C(=O)C3=C(C4=O)[C@@]4(O)C(=O)C[C@](C)(O)C[C@@]4(O)C=C3)O[C@H](C)[C@H]2O)CC[C@@H]1O[C@H]1C[C@@H](O)[C@H](O)[C@@H](C)O1,99.4% (inactive)
4,CCCCCCCCCCCC1=NC(C)(C)CN1C(C)(C)CO,58.3% (inactive)
5,O=C1Nc2ccccc2/C1=C/c1cccn1C(=O)c1ccc(Cl)s1,57.3% (inactive)
6,CCN(CCCNc1cc2c(c(N)c1S(=O)(=O)O)C(=O)c1ccccc1C2=O)c1ccccc1,84.9% (inactive)
7,COCN1CCC2N(COC)CCC3N(COC)CCC1N23 (centres undefined),92.6% (inactive)
8,O=C1C=CC(=O)N1c1ccc(Cc2ccc(N3C(=O)C=CC3=O)cc2)cc1,9.02% (active)
9,Cc1nc(Nc2cn[nH]c2C(=O)Nc2ccc(CN3CCN(C)CC3)cc2)c2ccsc2n1,113% (inactive)
10,CCOC(=O)c1c(C)c2c(n1Cc1ccccc1)CSCC2=O,13.3% [100 µM] (inactive)
11,CCCCNC1(C#N)CCN(Cc2ccccc2)CC1,153% (inactive)
12,C[C@@H]1C[C@H]2C(=O)O[C@@H](C)[C@H](NC(=O)[C@H](Cc3cc(F)cc(F)c3)NC(=O)Nc3ccc(Cl)cc3F)C(=O)N3C[C@H](O)C[C@H]3C(=O)N3CCN(C)C[C@H]3C(=O)N[C@@H](C)C(=O)N2C1,30.1% (inactive)
13,O=C(Nc1cccc(Cl)c1)Nc1cc2ncncc2cc1OCc1cccc(F)c1,7.49% (active)
14,CCOC(=O)C1C(=O)C=C(c2cnccn2)CC1c1ccc(OC)c(OC)c1 (centres undefined),63.9% (inactive)
15,O=C1c2ccccc2C(=Cc2ccccc2)c2ccccc21,-1.29% (active)
16,Nc1n[nH]c2ccc([C@@H]3Nc4c(F)cc5[nH]ncc5c4[C@H]4C5CCC(C5)[C@@H]34)cc12 (some centres undefined),1.76% (active)
17,COc1cc(C2C=C(c3ccc(Cl)c(Cl)c3)N=C3SC(C)=CN32)cc(OC)c1OC (centres undefined),61.6% (inactive)
18,CC(C)OC(=O)Nc1ccc(-c2nc(-c3cccc(OCCN4CCOCC4)c3)c(-c3ccnc(Br)c3)[nH]2)cc1,-47.7% (active)
19,C=C(C)[C@@H]1CC[C@]2(C(=O)O)CC[C@]3(C)[C@H](CC[C@@H]4[C@@]5(C)C[C@@H](CC#Cc6ccc(Cl)cc6)C(=O)C(C)(C)[C@@H]5CC[C@]43C)[C@@H]12,22.2% (inactive)
20,N#Cc1c(-c2ccccc2)nc(SCC(=O)N2CCN(c3ccccc3)CC2)[nH]c1=O,62.5% (inactive)
21,Cc1cc(N2CCN(CC(=O)Nc3ccc4c(ccn4Cc4ccccc4)c3)CC2)nc(N2CCOCC2)n1,87.3% (inactive)
22,COc1ccc(/C=C(\C#N)c2cc3ccccc3n2C(C)=O)cc1,83.2% (inactive)
23,COc1cccc(-c2nc3sccn3c2-c2ccnc(NCCCNS(=O)(=O)c3ccc(F)cc3)n2)c1,12.1% (inactive)
24,CCOC(=O)c1c(C=O)nc2ccccc2c1/C=C/c1ccc(Cl)cc1,69.7% (inactive)
25,Cc1ccc2c(-n3nc(C#N)c(C#N)c3N)cc(=O)[nH]c2c1,109% (inactive)
